Source: PubChem BioAssay (NCATS)
Results filed as inconclusive are left out. Entries that show only a call come without a potency. Calls of active or inactive are those of the source. Calls follow the shape of the full dose curve.

Experiment: qHTS assay for small molecule disruptors of the mitochondrial membrane potential - 5 hr assay (AID 651755); also: nearly all actives have a fitted effect of over 40% in size
Settings: JC-1-type ratio dye; series mostly up to 92.2 µM
Source text: National Center for Advancing Translational Sciences [NCATS]
NIH Chemical Genomics Center [NCGC]
National Institutes of Environmental Health Sciences [NIEHS]
National Toxicology Program [NTP]
Mitochondrial membrane potential (MMP), one of the parameters for mitochondrial function, is generated by mitochondrial electron transport chain that creates an electrochemical gradient by a series of redox reactions. This gradient drives the synthesis of ATP, a crucial molecule for various cellular processes. Measuring MMP in living cells is commonly used to assess the effect of chemicals on mitochondrial function. […] The dye accumulates in the mitochondria of healthy cells as aggregates, with red fluorescence. The mitochondrial potential collapses and the dye can no longer accumulate in the mitochondria and remains in the cytoplasm in monomers, with green fluorescence.
2,000 HepG2 cells in 5 uL/well were dispensed into black, clear-bottom 1536-well plates using a Multidrop Combi (Thermo Scientific) dispenser. The assay plates were incubated overnight at 37C to allow cells to attach to the wells, followed by the transfer of 23 nL compound or DMSO vehicle by a pin tool (Kalypsys). The plates were incubated for 5 hr at 37C and 5% CO2, followed by the addition of 5 uL of 2X Mito-MPS dye (BD Biosciences) into each well using Flying Reagent Dispenser (Aurora Discovery) and then following 30 min incubation at 37C. Fluorescence intensity (490nm excitation and 535nm emission for monomers; and 540nm excitation and 590nm emissions for aggregates) was measured using an Envision plate reader.

Compound | Potency
Nc1ccc(Cl)cc1Cl | inactive
COc1c2ccoc2cc2oc(=O)ccc12 | inactive
COC(=O)c1ccc(C=O)cc1 | inactive
S=C1NC=NC2N=CNC12 (stereo not given) | inactive
CCO[Si](CCCN)(OCC)OCC | inactive
Clc1cc(Cl)c(Cl)cc1Cl | inactive
CCCCCCCCCCCC(=O)O | inactive
C=CCc1ccc(OC)c(OC)c1 | inactive
C[C@H](CCC(=O)O)[C@H]1CC[C@H]2[C@@H]3CC[C@@H]4C[C@H](O)CC[C@]4(C)[C@H]3CC[C@]12C | inactive
Nc1ccc(S(=O)(=O)O)cc1 | inactive
C=CC(=C)CCC=C(C)C | inactive
O[C@@H]([C@H](O)[C@@H](O)CBr)[C@@H](O)CBr | inactive
CC(=O)OC/C=C(\C)CCC=C(C)C | inactive
OCCNCCO | inactive
CC12CCC(CC1=O)C2(C)C (stereo not given) | inactive
C=Cc1ccccc1Cl | inactive
Cc1ccccc1C | inactive
Clc1cc(Cl)c(Cl)c(Cl)c1Cl | inactive
CC1(C)CC(N=C=O)CC(C)(CN=C=O)C1 (stereo not given) | inactive
C1OCOCO1 | inactive

Compound | Potency
O=C(O)c1ccc(O)cc1O | inactive
COC(=O)CCCCC(=O)OC | inactive
COCC(=O)O | inactive
CCCCCCCCCCCCCC(=O)O | inactive
CCCCCCCCO | inactive
CCC(O)OC(O)CC (stereo not given) | inactive
c1ccc2scnc2c1 | inactive
O=C(O)CC(C(=O)O)C(CC(=O)O)C(=O)O (stereo not given) | inactive
CC1=CC(C)(C)Nc2ccccc21 | inactive
CCC(C)c1ccccc1O (stereo not given) | inactive
COc1cc(/C=C/c2ccccc2)oc(=O)c1 | inactive
COc1ccc2nc(N)sc2c1 | inactive
CN(C)CCCCCCN(C)C | inactive
C=CC(=O)OCCOCCOCCOCCOC(=O)C=C | inactive
CC(C)=CCCC(C)CCO (stereo not given) | inactive
CCCCC(CC)CN (stereo not given) | inactive
NC1=NC(S)C2N=CN=C2N1 (stereo not given) | inactive
C=CCOC(=O)c1ccccc1C(=O)OCC=C | inactive
O=C(O)c1ccccc1 | inactive
O=C(/C=C/c1ccc(O)c(O)c1)O[C@@H](C(=O)O)[C@@H](OC(=O)/C=C/c1ccc(O)c(O)c1)C(=O)O | inactive
